Compound activity from PubChem BioAssay.
HP1b chromo inh – HTS for Inhibitors of HP1-beta Chromodomain Interactions with Methylated Histone Tails; hit rate 0.56% among 390,000; AID 540317, 2011; Chromobox protein homolog 1 (Homo sapiens), P83916; AlphaScreen HP1-beta / biotin-H3K9me3 peptide binding; Potency, µM (doses to about 114 µM), usual class: inhibitors; also: nearly all actives have a fitted effect of over 70% in size
Target sequence (P83916 whole entry, looked up): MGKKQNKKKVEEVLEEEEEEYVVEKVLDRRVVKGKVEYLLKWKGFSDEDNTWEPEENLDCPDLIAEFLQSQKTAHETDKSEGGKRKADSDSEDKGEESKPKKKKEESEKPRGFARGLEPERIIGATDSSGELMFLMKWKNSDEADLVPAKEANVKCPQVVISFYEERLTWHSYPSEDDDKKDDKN
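HP1-beta protein (50 nM final) preincubated 30 min at room temperature with biotinylated H3(1-18)K9me3 peptide (50 nM) in PBS pH 7.4, 0.01% Tween-20, then compound added for 30 min. AlphaScreen streptavidin donor/nickel chelate acceptor beads (10 ug/mL final), 30 min dark, luminescence read.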
G9a inh – qHTS Assay for Inhibitors of Histone Lysine Methyltransferase G9a | hit rate 8.8% among 350,000 | G9a H3K9 monomethylation, AlphaScreen, 2 h | AID 504332, 2011 | Histone-lysine N-methyltransferase EHMT2 (Homo sapiens), Q96KQ7 | Potency, µM (doses to about 102 µM), usual class: inhibitors; also: nearly all actives have a fitted effect of over 75% in size
Target sequence (Q96KQ7 913-1193 limits assumed): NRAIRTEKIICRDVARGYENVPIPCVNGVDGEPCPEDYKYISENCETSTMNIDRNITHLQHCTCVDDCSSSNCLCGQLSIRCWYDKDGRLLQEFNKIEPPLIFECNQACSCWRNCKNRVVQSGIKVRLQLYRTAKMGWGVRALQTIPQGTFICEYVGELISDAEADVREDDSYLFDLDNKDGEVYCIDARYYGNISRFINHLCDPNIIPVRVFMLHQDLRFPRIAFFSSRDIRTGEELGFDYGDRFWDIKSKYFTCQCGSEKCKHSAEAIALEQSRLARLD
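Enzyme 20 nM + cpd, 15 min RT; add b-H3K9 pep 500 nM / SAM 20 uM; 2 h RT; anti-H3K9me1 Ab 0.5 ug/mL + SA donor / anti-rabbit acceptor beads 20 ug/mL each, 10 min; AlphaScreen read.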
BAZ2B block – qHTS Assay for Inhibitors of BAZ2B. hit rate 4.4% among 360,000. Potency, µM (titrated, usually from 114 µM), actives largely listed as inhibitors. AlphaScreen BAZ2B-H3K14Ac peptide displacement. AID 504333, 2011. Bromodomain adjacent to zinc finger domain protein 2B (Homo sapiens), Q9UIF8; also: nearly all actives have a fitted effect of over 60% in size
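Inhibition is scored as reduced AlphaScreen emission. The BAZ2B/b-H3(5-23)K14Ac complex (50 nM each) in PBS pH 7.4, 0.01% Tween-20 meets compound (up to 110 uM) for 30 min at RT before bead addition.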
JMJD2A Tudor – qHTS Assay for Inhibitors of JMJD2A-Tudor Domain; Lysine-specific demethylase 4A (Homo sapiens), O75164; AlphaScreen JMJD2A-Tudor / H3K4me3 peptide binding; Potency, µM (doses to about 114 µM), usual class: inhibitors; hit rate 4.4% among 390,000; also: nearly all actives have a fitted effect of over 50% in size
PLK1 PBD block – qHTS for Inhibitors of PLK1-PDB (polo-like kinase 1 - polo-box domain): Primary Screen. Serine/threonine-protein kinase PLK1 (Homo sapiens), P53350. Plk1 PBD binding of FITC phosphopeptide, fluorescence polarization. Potency, µM, hits mostly inhibitors. hit rate 2.8% among 360,000; also: series mostly up to about 57 µM; nearly all actives have a fitted effect of over 65% in size
Sfp inh – qHTS Assay for Inhibitors of Bacillus subtilis Sfp phosphopantetheinyl transferase (PPTase); Biochemical Sfp PPTase activity, qHTS; hit rate 3.5% among 310,000; Potency, µM, hits mostly inhibitors; 4'-phosphopantetheinyl transferase ffp (Bacillus subtilis), Q9F4F7;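 also: the enzyme is Sfp with the accession as filed and its product quenches rhodamine fluorescence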
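After 15 min at room temperature with compound, 15 nM Sfp received 5 uM rhodamine-CoA plus 12.5 uM BHQ-2-ybbR (50 mM Hepes pH 7.6, 10 mM MgCl2). Rate came from the fluorescence difference over 30 min, ex 525/em 598 nm.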
Hits are given with their value; i = inactive; ? = inconclusive; nt = no result given; [ ] = another dose, or the depositor's remark. Most compounds without a hit are left out; they make up all but 12% or so of the library. Calls follow the shape of the dose curve; as a rule, active = well fitted curve in the direction sought with a large enough effect; inconclusive = small, poorly fitted or top-dose-only effect, or another doubt; inactive = no such curve, though single readings can be large; an effect the other way counts as inactive or inconclusive.

SMILES	HP1b chromo inh	G9a inh	BAZ2B block	JMJD2A Tudor	PLK1 PBD block	Sfp inh
CCC[C@@H]1O[C@@H]2C[C@@H]3[C@H]4CCC5=CC(=O)C=C[C@@]5(C)[C@H]4[C@H](O)C[C@@]3(C)[C@@]2(C(=O)CO)O1	nt	i[12.7 µM]	nt	nt	nt	i
COc1cccc([C@@H]2Oc3ccc(Br)cc3C[C@H]2OC(=O)Nc2ccc(OC(F)F)cc2)c1	nt	nt	nt	nt	nt	i
CCC(C)NC(=O)c1cc2c(Cl)nc3ccc(C)cc3c2s1 (stereo not given)	i	i	i	i	nt	nt
CC(C)(C)c1ccccc1OCCOCCNCc1ccccc1	?	14.1µM	79.4µM	22.4µM	i	i
C=CCNc1nc(-c2cc3ccccc3o2)cs1	i	11µM	?	i	i	?
Cc1c(Cl)cccc1NC(=O)CC1SCCNC1=O (stereo not given)	i	i[12.7 µM]	i	i	i	i
Cc1cc(=O)c(C(=O)O)cn1Nc1ccc(Cl)cc1	i	?	i	i	i	i
COc1ccc(NC(=O)COC(=O)Cc2ccccc2[N+](=O)[O-])cc1OC	i	i	i	i	i	i
COc1ccc(N2CCN(c3oc(COc4ccccc4)nc3C#N)CC2)cc1	?	10µM	10µM	?	i	i
COc1ccc(NC(=O)CN(C)C(=O)c2ccc3[nH]c4c(c3c2)CC(C)CC4)cc1 (stereo not given)	?	44.7µM	?	?	i	nt
CC(C(=O)NNS(=O)(=O)c1cccc(C(F)(F)F)c1)n1nnc(N2CCOCC2)n1 (stereo not given)	i	31.6µM	i	14.1µM	i	i
CC1CCCN(C(=S)Nc2ccc(Nc3ccccc3)cc2)C1 (stereo not given)	?	40µM	i	?	?	?
O=C1NC(=S)N(C(=O)c2ccc(F)cc2)/C1=C/c1cccnc1	i	?	i	i	i	i
Cc1ccn2c(-c3n[nH]c(=S)n3C)c(C)nc2c1	?	8.9µM	i	8.9µM	?	?
Cc1ccc(/C(O)=C2\C(=O)C(=O)N(C)C2c2ccc(Br)cc2)cc1 (stereo not given)	i	?	i	i	i	i
COc1ccc(NC(=O)CSCC(=O)Nc2sccc2C#N)cc1	i	40µM	i	i	i	nt
Cc1ccc(-c2nn(-c3ccccc3)cc2CO)cc1	i	i	i	i	i	i
C=CCn1cc(/C=N/NC(=O)COc2cccc3cccnc23)c2ccccc21	i	?	?	?	i	?
O=C(c1ccco1)C(O)c1ccco1 (stereo not given)	i	50.1µM	i	i	?	i
Cc1nnc(SCC(=O)NC2CCCCC2)[nH]c1=O	i	?	i	i	i	i
CCn1nc(C)cc1C(=O)N1CCCC(Nc2ccc(F)c(F)c2)C1 (stereo not given)	i	i	i	i	i	i
COc1cccc(Cn2ncc3c4sc(C)cc4n(C)c3c2=O)c1	nt	nt	nt	i	nt	nt
COc1ccc(CNC(=O)c2cnn(-c3ccc(C)cc3)c2-n2cccc2)cc1OC	i	i	?	i	nt	nt
CCC(C(=O)NC1C(=O)N2C(C(=O)O)=C(CSc3nnc(C)s3)CSC12)c1ccccc1 (stereo not given)	i	?	i	?	23.8µM	nt
OC(COc1ccccc1)CN1CCN(CC(O)COc2ccccc2)CC1 (stereo not given)	i	?	i	i	i	?
SMILES	HP1b chromo inh	G9a inh	BAZ2B block	JMJD2A Tudor	PLK1 PBD block	Sfp inh
O=c1[nH]c(Nc2ccc(F)cc2)cc2ccccc12	i	11µM	i	i	i	i
COc1ccc(NC(=O)CCl)cn1	nt	28.2µM	79.4µM	nt	nt	?
Cc1cc(C(=O)NNC(=S)NCc2ccco2)n(C)n1	?	?	i	?	21µM	i
CCOC(=O)N1CCN(S(=O)(=O)c2ccc(C(=O)Nc3nc4c(s3)CC(C)CC4)cc2)CC1 (stereo not given)	i	i	i	i	i	i
O=C(Nc1cccnc1)c1sc(Nc2ccccc2F)nc1-c1ccccc1	i	i	i	i	i	i
CCCN1CCN(C(=S)Nc2ccccc2C(F)(F)F)CC1	i	40µM	i	i	i	i
N/N=C/C(=N\Nc1ccc(Cl)cc1)C(=O)c1ccncc1	i	i[12.7 µM]	?	?	i	i
O=C(Oc1ccc(F)cc1)c1ccc2c(=O)n3c(nc2c1)CCC3	i	50.1µM	i	i	i	nt
CCOc1ccc2nc(Cl)sc2c1	i	35µM	i	i	i	i
O=[N+]([O-])c1cc(/C=N/Nc2nc3ccccc3[nH]2)c(O)cc1O	?	50.1µM	20µM	28.2µM	?	i
CN(CC(=O)Nc1cccc(F)c1)CC(=O)N(C)CC(=O)Nc1ccccc1Br	i	i[2.33 µM]	i	i	i	nt
O=C1C2C3C=CC(C3=C(c3ccccc3)c3ccccc3)C2C(=O)N1Cc1ccccc1 (stereo not given)	i	40µM	i	i	67µM	50µM
Cc1cc(/C=N/NC(=O)c2ccccn2)c(C)n1-c1cccc([N+](=O)[O-])c1	?	?	45µM	?	i	?
COc1ccccc1C(=O)CN1C(=O)NC2(CCCc3ccccc32)C1=O (stereo not given)	i	nt	nt	i	i	nt
C#CCOC(=O)C(NC(=O)c1ccccc1)=C1CCCCC1	i	i	i	i	i	i
CCOC(=O)CCN1C(=O)[C@H]2[C@H]3[C@H](O)[C@H](O)C/C(=N/OC/C=C(\C)CCC=C(C)C)[C@@H]3CC[C@@H]2C1=O	nt	nt	nt	nt	nt	i
CNC(=S)N(CCc1c(C)[nH]c2ccc(C)cc12)Cc1cc(OC)c(OC)c(OC)c1	i	50µM	40µM	?	i	i
O=C(COC(=O)c1ccccn1)c1ccc([N+](=O)[O-])cc1	i	11µM	11µM	25µM	i	?
CCN1CCN(c2nc3c(C)cccn3c(=O)c2/C=C(\C#N)S(=O)(=O)c2ccc(C)cc2)CC1	i	50µM	?	?	i	i
CCC(=O)N1CCc2cc(Br)cc(S(=O)(=O)CCC(=O)NCc3ccc(F)cc3)c21	i	i	i	i	nt	nt
CCn1cc(C(=O)OCC(=O)c2cc(C)n(-c3ccccc3F)c2C)c(=O)c2ccc(C)nc21	?	i	?	40µM	27µM	i
COc1ccc(NC(=O)CN2CCC(C)CC2)cc1	i	i	i	i	i	i
CCN(CC)S(=O)(=O)c1ccc(NC2c3ccccc3C(=O)N2Cc2ccc3c(c2)OCO3)cc1 (stereo not given)	i	39.8µM	i	i	i	i
Cc1ccc(-c2nn(-c3ccc(F)cc3)cc2C(=O)NCCCN2CCCC2=O)cc1	i	i	i	i	i	nt
O=C(Nc1ccc(F)cc1)c1cccc(N2C(=O)C3C4CCC(C4)C3C2=O)c1 (stereo not given)	i	3.2µM	i	i	i	i
